PubChem BioAssay (NCI)
The panel holds about 83,000 compounds, 20% with a hit somewhere; the sample as a whole holds those more often.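 A percent growth of 40 corresponds to 60% growth inhibition; 0 means no net growth; -100 means all cells died. Active threshold: below 10.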

Tests used:
Test in all cases: NCI-60 one-dose screen, 48 h (100 = growth as untreated, 0 = no growth, -100 = all killed)
Settings in all cases: 10 µM unless noted
NCI-H23 lung = system: NCI-H23 lung
NCI-H226 lung = system: NCI-H226 lung
HOP-62 NSCLC = system: HOP-62 NSCLC
NCI-H460 lung = system: NCI-H460 lung
HOP-92 NSCLC = system: HOP-92 NSCLC
NCI-H522 lung = system: NCI-H522 lung
A549/ATCC NSCLC = system: A549/ATCC NSCLC
786-0 renal = system: 786-0 renal
COLO 205 colon = system: COLO 205 colon
DU-145 prostate = system: DU-145 prostate
K-562 leukemia = system: K-562 leukemia
MALME-3M melanoma = system: MALME-3M melanoma
MDA-MB-231 breast = system: MDA-MB-231 breast
RXF 393 renal = system: RXF 393 renal
SF-268 CNS = system: SF-268 CNS
SF-295 CNS = system: SF-295 CNS
SF-539 CNS = system: SF-539 CNS
UACC-257 melanoma = system: UACC-257 melanoma
M14 melanoma = system: M14 melanoma
NCI-H322M lung = system: NCI-H322M lung

Measured: growth

Cc1cccc(C)c1NCc1nc(-c2ccccc2)n[nH]1
inactive: NCI-H23 lung 97.9% | NCI-H226 lung 112% | HOP-62 NSCLC 100% | NCI-H460 lung 107% | HOP-92 NSCLC 101% | NCI-H522 lung 94.5% | A549/ATCC NSCLC 101% | 786-0 renal 95.6% | COLO 205 colon 106% | DU-145 prostate 106% | K-562 leukemia 100% | MALME-3M melanoma 98.6% | MDA-MB-231 breast 103% | RXF 393 renal 121% | SF-268 CNS 101% | SF-295 CNS 98.1% | SF-539 CNS 93.2% | UACC-257 melanoma 100% | M14 melanoma 97.9%

O=C(O)/C(=C/c1ccc(O)cc1)c1ccccc1
inactive: NCI-H23 lung 93.9% | NCI-H322M lung 100% | HOP-62 NSCLC 88.8% | NCI-H460 lung 108% | HOP-92 NSCLC 83.1% | NCI-H522 lung 95% | A549/ATCC NSCLC 93% | 786-0 renal 92.2% | COLO 205 colon 120% | DU-145 prostate 97.9% | K-562 leukemia 104% | MALME-3M melanoma 94.5% | MDA-MB-231 breast 103% | RXF 393 renal 70.6% | SF-268 CNS 95.8% | SF-295 CNS 105% | SF-539 CNS 122% | UACC-257 melanoma 90.3% | M14 melanoma 97.5%

Cc1ccc(Nc2c(C(N)=O)cnc3ccc(S(=O)(=O)Nc4cc(C)on4)cc23)cc1
inactive: NCI-H23 lung 95.1% | NCI-H226 lung 95% | HOP-62 NSCLC 89.8% | NCI-H460 lung 103% | HOP-92 NSCLC 84.1% | NCI-H522 lung 92.2% | A549/ATCC NSCLC 103% | 786-0 renal 106% | COLO 205 colon 101% | DU-145 prostate 109% | K-562 leukemia 117% | MALME-3M melanoma 108% | MDA-MB-231 breast 99.5% | RXF 393 renal 105% | SF-268 CNS 104% | SF-539 CNS 92.7% | UACC-257 melanoma 101% | M14 melanoma 100%

COc1ccc(C(=O)c2ccc(C)cc2)c(OC)c1OC
inactive: NCI-H23 lung 82.9% | NCI-H226 lung 90.1% | HOP-62 NSCLC 78.5% | NCI-H460 lung 87.1% | HOP-92 NSCLC 85.6% | NCI-H522 lung 81.8% | A549/ATCC NSCLC 78.3% | 786-0 renal 107% | COLO 205 colon 70.8% | DU-145 prostate 89.8% | K-562 leukemia 40% | MALME-3M melanoma 92.5% | MDA-MB-231 breast 75.9% | RXF 393 renal 86.1% | SF-268 CNS 85.9% | SF-295 CNS 74.5% | SF-539 CNS 77% | UACC-257 melanoma 82.9% | M14 melanoma 61.3%

OCC(CO)(CCl)CCl
inactive: NCI-H23 lung 93.2% | NCI-H226 lung 101% | HOP-62 NSCLC 99% | NCI-H460 lung 106% | HOP-92 NSCLC 86.4% | NCI-H522 lung 91.1% | A549/ATCC NSCLC 76.7% | 786-0 renal 100% | COLO 205 colon 105% | DU-145 prostate 105% | K-562 leukemia 106% | MALME-3M melanoma 101% | MDA-MB-231 breast 94.8% | RXF 393 renal 113% | SF-268 CNS 98% | SF-295 CNS 107% | SF-539 CNS 102% | UACC-257 melanoma 69.6% | M14 melanoma 89.4%

COc1cc(-c2cc3cc(O)ccc3oc2=O)cc(OC)c1OC
inactive: NCI-H23 lung 101% | NCI-H226 lung 89.2% | HOP-62 NSCLC 90.9% | NCI-H460 lung 107% | HOP-92 NSCLC 86.5% | NCI-H522 lung 86.5% | A549/ATCC NSCLC 107% | 786-0 renal 98.2% | COLO 205 colon 102% | DU-145 prostate 107% | K-562 leukemia 89.1% | MALME-3M melanoma 112% | MDA-MB-231 breast 72.8% | RXF 393 renal 101% | SF-268 CNS 102% | SF-295 CNS 91.9% | SF-539 CNS 87.1% | M14 melanoma 86.9%

N#C/C(=C\c1ccc(-c2ccc(F)cc2)o1)c1nc(-c2ccco2)cs1
inactive: NCI-H23 lung 93.6% | NCI-H226 lung 84% | HOP-62 NSCLC 96.7% | HOP-92 NSCLC 93.9% | NCI-H522 lung 98.1% | A549/ATCC NSCLC 103% | 786-0 renal 109% | COLO 205 colon 108% | DU-145 prostate 104% | K-562 leukemia 95.9% | MALME-3M melanoma 98.1% | MDA-MB-231 breast 88.7% | RXF 393 renal 116% | SF-268 CNS 106% | SF-295 CNS 102% | SF-539 CNS 98.7% | UACC-257 melanoma 106% | M14 melanoma 102%
